Measured values taken from PubChem BioAssay (NCATS).
Inconclusive results are not listed. Active and inactive are the calls of the source. Calls follow the shape of the dose curve; as a rule, active = well fitted curve in the direction sought with a large enough effect; inconclusive = small, poorly fitted or top-dose-only effect, or another doubt; inactive = no such curve, though single readings can be large; an effect the other way counts as inactive or inconclusive.

Columns and labels:
[1] = target: Ubiquitin carboxyl-terminal hydrolase 1 (Homo sapiens) (UniProt O94782); experiment: Inhibitors of USP1/UAF1: Pilot qHTS (AID 504865); also: nearly all actives have a fitted effect of over 35% in size; also: potency is read from the fitted curve at half-maximal effect
Sequence of Ubiquitin carboxyl-terminal hydrolase 1 (Homo sapiens) (O94782 whole entry, looked up): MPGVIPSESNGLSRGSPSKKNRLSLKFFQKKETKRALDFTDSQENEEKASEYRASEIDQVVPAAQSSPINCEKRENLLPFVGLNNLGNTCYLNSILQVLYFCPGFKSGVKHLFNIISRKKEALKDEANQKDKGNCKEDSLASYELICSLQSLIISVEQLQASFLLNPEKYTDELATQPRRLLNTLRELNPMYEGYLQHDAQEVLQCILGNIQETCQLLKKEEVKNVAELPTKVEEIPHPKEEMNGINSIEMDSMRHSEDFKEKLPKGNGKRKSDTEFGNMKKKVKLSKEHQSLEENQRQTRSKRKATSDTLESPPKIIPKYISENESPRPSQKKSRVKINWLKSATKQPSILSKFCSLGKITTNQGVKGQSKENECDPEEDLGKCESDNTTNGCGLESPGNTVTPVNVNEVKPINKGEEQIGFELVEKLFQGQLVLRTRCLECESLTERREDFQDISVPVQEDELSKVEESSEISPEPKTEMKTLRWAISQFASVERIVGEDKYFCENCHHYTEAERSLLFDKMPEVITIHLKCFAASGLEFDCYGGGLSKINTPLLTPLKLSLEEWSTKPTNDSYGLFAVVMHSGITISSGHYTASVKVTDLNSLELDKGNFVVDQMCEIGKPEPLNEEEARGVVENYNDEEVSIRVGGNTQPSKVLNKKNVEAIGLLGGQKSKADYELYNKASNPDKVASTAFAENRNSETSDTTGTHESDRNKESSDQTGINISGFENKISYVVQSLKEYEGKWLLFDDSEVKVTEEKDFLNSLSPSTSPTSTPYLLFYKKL
In short: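 Deubiquitinase activity followed as kinetic rhodamine fluorescence release from 150 nM Ub-Rho. 1 nM USP1/UAF1 with compound, after 15 min room-temperature preincubation, in HEPES pH 7.8 buffer containing TCEP, EDTA, BSA and Tween-20.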

[2] = qHTS profiling for inhibitors of Plasmodium falciparum proliferation (AID 504749);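 also: 0% = DMSO vehicle and full inhibition = artemisinin control; nearly all actives have a fitted effect of over 60% in size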; settings: P. falciparum in erythrocytes, SYBR Green DNA, 72 h, at 28.7 µM (top of the series)
In short: (§1)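 Infected RBCs, 0.3% parasitemia/2.5% Hct final; cpd 72 h, 37 C, 5% CO2; lysis buffer with saponin/triton/SYBR Green I, o/n RT dark; FI 485/535; norm. to artemisinin (0.29 uM) and DMSO.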

[3] = system: AA1029; experiment: as above; settings: P. falciparum in erythrocytes, SYBR Green DNA, 72 h; series mostly up to 28.7 µM
In short: as §1

[4] = system: ATS189; experiment: as above; settings: P. falciparum in erythrocytes, SYBR Green DNA, 72 h; series mostly up to 28.7 µM
In short: as §1

[5] = system: CP185; experiment: as above; settings: P. falciparum in erythrocytes, SYBR Green DNA, 72 h; series mostly up to 28.7 µM
In short: as §1

[6] = system: CP201; experiment: as above; settings: P. falciparum in erythrocytes, SYBR Green DNA, 72 h; series mostly up to 28.7 µM
In short: as §1

[7] = system: CP238; experiment: as above; settings: P. falciparum in erythrocytes, SYBR Green DNA, 72 h; series mostly up to 28.7 µM
In short: as §1

[8] = system: CP252; experiment: as above; settings: P. falciparum in erythrocytes, SYBR Green DNA, 72 h; series mostly up to 28.7 µM
In short: as §1

[9] = system: CP265; experiment: as above; settings: P. falciparum in erythrocytes, SYBR Green DNA, 72 h; series mostly up to 28.7 µM
In short: as §1

[10] = system: CP286; experiment: as above; settings: P. falciparum in erythrocytes, SYBR Green DNA, 72 h; series mostly up to 28.7 µM
In short: as §1

[11] = system: CP305; experiment: as above; settings: P. falciparum in erythrocytes, SYBR Green DNA, 72 h; series mostly up to 28.7 µM
In short: as §1

[12] = system: CP325; experiment: as above; settings: P. falciparum in erythrocytes, SYBR Green DNA, 72 h; series mostly up to 28.7 µM
In short: as §1

[13] = system: DFO2036; experiment: as above; settings: P. falciparum in erythrocytes, SYBR Green DNA, 72 h; series mostly up to 28.7 µM
In short: as §1

[14] = system: FAB9; experiment: as above; settings: P. falciparum in erythrocytes, SYBR Green DNA, 72 h; series mostly up to 28.7 µM
In short: as §1

[15] = system: PC15; experiment: as above; settings: P. falciparum in erythrocytes, SYBR Green DNA, 72 h; series mostly up to 28.7 µM
In short: as §1

[16] = system: PC49; experiment: as above; settings: P. falciparum in erythrocytes, SYBR Green DNA, 72 h; series mostly up to 28.7 µM
In short: as §1

[17] = qHTS for Inhibitors of Plasmodium falciparum (HB3) proliferation (AID 504318); also: nearly all actives have a fitted effect of over 60% in size; also: potency is read from the fitted curve at half-maximal effect
In short: (§2)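 Erythrocytes infected with P. falciparum line (0.3% parasitemia, 2.5% hematocrit final) incubated with compounds 72 h at 37 °C, 5% CO2; SYBR Green lysis buffer added, fluorescence read next day. Normalized to 0.29 uM artemisinin and DMSO.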

[18] = qHTS for Inhibitors of Plasmodium falciparum (7G8) proliferation (AID 504316); also: nearly all actives have a fitted effect of over 65% in size; also: potency is read from the fitted curve at half-maximal effect
In short: as §2

[19] = qHTS for Inhibitors of Plasmodium falciparum (CP250) proliferation (AID 504320);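 also: plate controls were DMSO vehicle for no effect and 0.29 µM artemisinin control for full effect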
In short: as §2

[20] = qHTS for Inhibitors of Plasmodium falciparum (GB4) proliferation (AID 504315);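 also: 0% = DMSO vehicle and -100% = 0.29 µM artemisinin control; nearly all actives have a fitted effect of over 50% in size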
In short: as §2

CNCC(=O)NC(CCCN=C(N)N)C(=O)NC(C(=O)NC(Cc1ccc(O)cc1)C(=O)NC(C(=O)NC(Cc1cnc[nH]1)C(=O)N1CCCC1C(=O)NC(C)C(=O)O)C(C)C)C(C)C (stereo not drawn)
inactive: Potency [1] | activity, negative = inhibition ([2]; parasite line A) 15.8% | activity, negative = inhibition ([2]; parasite line B) 17.4% | Potency [3] | Potency [4] | Potency [5] | Potency [6] | Potency [7] | Potency [8] | Potency [9] | Potency [10] | Potency [11] | Potency [12] | Potency [13] | Potency [14] | Potency [15] | Potency [16]

COc1ccc(-c2nc(-c3ccccc3)c(Nc3ccc4ccccc4c3)o2)cc1
active: Potency [17] 1690 nM

CC#CCN1c2ccccc2[C@]23C[C@@H](C(=O)OC)N(C(=O)c4cccs4)C2=NC(C(=O)OC)=C(C(=O)OC)[C@H]13
inactive: Potency [18] | Potency [17] | Potency [19]

COC(=O)C1=C(C(=O)OC)[C@@H]2N(C)c3ccc(OC)cc3[C@@]23C[C@@H](C(=O)OC)N(S(=O)(=O)c2ccc([N+](=O)[O-])cc2)C3=N1
inactive: Potency [19]

CCCCCC(=O)c1cc(CC(C(=O)OC)C(=O)OC)cc2cc(OC)c(OC)cc12
inactive: Potency [20] | Potency [19]

CC(=O)OC[C@H]1O[C@H](C#Cc2ccc(C)cc2C)C=C[C@H]1OC(C)=O
inactive: Potency [19]
active: Potency [18] 1690 nM

COC(=O)C1=C(C(=O)OC)[C@@H]2Nc3ccccc3[C@@]23C[C@@H](C(=O)OC)N(S(=O)(=O)c2ccc(C#N)cc2)C3=N1
inactive: Potency [19]

CCCCc1cc2c(cn1)=C(OC(=O)c1ccc(Cl)nc1)C(C)(OC(=O)CC)C(=O)C=2 (stereo not drawn)
inactive: Potency [19]

CC#CCN1c2ccccc2[C@]23C[C@@H](C(=O)OC)N(S(=O)(=O)c4c(C)noc4C)C2=NC(C(=O)OC)=C(C(=O)OC)[C@H]13
inactive: Potency [19]

CCOC(=O)OC[C@H]1O[C@H](C#Cc2ccccc2)C=C[C@H]1OC(=O)OCC
inactive: Potency [19]

C=CC1=C2C=C(C3CC3)N(C3CC3)C=C2C(=O)C(C)(OC(=O)c2ccco2)C1=O (stereo not drawn)
inactive: Potency [20] | Potency [19]

CC#CCN1c2ccccc2[C@]23C[C@@H](C(=O)OC)N(C(=O)c4cc(C)oc4C)C2=NC(C(=O)OC)=C(C(=O)OC)[C@H]13
active: Potency [18] 1510 nM

CCCCS(=O)(=O)N1C2=NC(C(=O)OC)=C(C(=O)OC)[C@@H]3N(Cc4ccccc4)c4ccccc4[C@]23C[C@H]1C(=O)OC
active: Potency [18] 1510 nM | Potency [17] 2390 nM

CC(N)C(=O)NCC(=O)NC1CSSCC(C(=O)O)NC(=O)C(CO)NC(=O)C(C(C)O)NC(=O)C(Cc2ccccc2)NC(=O)C(C(C)O)NC(=O)C(CCCCN)NC(=O)C(Cc2c[nH]c3ccccc23)NC(=O)C(Cc2ccccc2)NC(=O)C(Cc2ccccc2)NC(=O)C(CC(N)=O)NC(=O)C(CCCCN)NC1=O (stereo not drawn)
inactive: Potency [1] | activity, negative = inhibition ([2]; parasite line A) 12% | activity, negative = inhibition ([2]; parasite line B) 4.8% | Potency [3] | Potency [4] | Potency [5] | Potency [6] | Potency [7] | Potency [8] | Potency [9] | Potency [10] | Potency [11] | Potency [12] | Potency [13] | Potency [14] | Potency [15] | Potency [16]

C=C[C@@]1(C)CC[C@H](O)[C@H]2C(=O)CCC[C@H]21
inactive: Potency [20] | Potency [19]

COc1ccc(-c2nc(-c3ccccc3)c(Nc3c(C)cccc3C)o2)cc1
inactive: Potency [19]

COc1ccc(-c2nc3c(c4c2C[C@H](c2ccccc2)OC4)CN(S(=O)(=O)c2ccc(C#N)cc2)CC3)c(C)c1
inactive: Potency [19]
active: Potency [18] 1510 nM

COC(=O)c1ccccc1S(=O)(=O)N1CCc2nc(-c3ccc(OC)cc3C)c3c(c2C1)CO[C@@H](c1ccccc1)C3
inactive: Potency [19]

COC(=O)C1=C(C(=O)OC)[C@@H]2Nc3ccccc3[C@@]23C[C@@H](C(=O)OC)N(C(=O)C2CCC2)C3=N1
inactive: Potency [20] | Potency [19]

COC(=O)C1=C(C(=O)OC)[C@@H]2Nc3ccccc3[C@@]23C[C@@H](C(=O)OC)N(S(=O)(=O)c2ccc(C(F)(F)F)cc2)C3=N1
inactive: Potency [19]

COc1cccc2c1C(=O)CC(c1ccccc1)O2 (stereo not drawn)
inactive: Potency [1]

O=C(O)c1cc2ccccc2[nH]1
inactive: Potency [1]

CC[C@H](/C=C/[C@@H](C)[C@H]1CC[C@H]2C3CC=C4C[C@@H](O)CC[C@]4(C)C3CC[C@]12C)C(C)C (stereo partly drawn)
inactive: Potency [1]

O=C(O)c1ccccc1-c1c2cc(Br)c(=O)c(Br)c-2oc2c(Br)c(O)c(Br)cc12
inactive: Potency [1] | activity, negative = inhibition ([2]; parasite line A) 7.94% | activity, negative = inhibition ([2]; parasite line B) -13.6% | Potency [3] | Potency [4] | Potency [5] | Potency [6] | Potency [7] | Potency [8] | Potency [9] | Potency [10] | Potency [11] | Potency [12] | Potency [13] | Potency [14] | Potency [15] | Potency [16]

CC1(C)C(/C=C/C=C/C=C/C=C2\N(CCCCS(=O)(=O)O)c3ccc4ccccc4c3C2(C)C)=[N+](CCCCS(=O)(=O)[O-])c2ccc3ccccc3c21
inactive: activity, negative = inhibition ([2]; parasite line A) 2.34% | activity, negative = inhibition ([2]; parasite line B) 4.13% | Potency [3] | Potency [4] | Potency [5] | Potency [6] | Potency [7] | Potency [8] | Potency [9] | Potency [10] | Potency [11] | Potency [12] | Potency [13] | Potency [14] | Potency [15] | Potency [16]
active: Potency [1] 31600 nM
